# Laboratory results as given in PubChem BioAssay.
# Records with an inconclusive call do not appear. Calls of active or inactive are those of the source. Unless noted, no cut-off is given here; in the data, nearly all actives have AC50 up to about 30 µM.
# Key:
# [1] = growth inhibition of DIPG glioma cells, dose response, cell-based, SU-DIPG-XIII, MIPE4.0, CellTiter-Glo, qHTS (AID 1347061; cut-off not given, nearly all actives have AC50 up to about 37 µM;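 note: cells exposed to compound for 48 hours before readout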); conditions: SU-DIPG-XIII viability, CellTiter-Glo ATP luminescence
# [2] = growth inhibition of DIPG glioma cells, dose response, cell-based, JHH-DIPG-1, MIPE4.0, CellTiter-Glo, qHTS (AID 1347062; cut-off not given, nearly all actives have AC50 up to about 27 µM;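 for AC50: cells exposed to compound for two days before readout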); conditions: JHH-DIPG-1 viability, CellTiter-Glo ATP luminescence
# [3] = growth inhibition of DIPG glioma cells, dose response, cell-based, SU-DIPG-IV, MIPE4.0, CellTiter-Glo, qHTS (AID 1347063); conditions: SU-DIPG-IV viability, CellTiter-Glo ATP luminescence;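 note: compound exposure lasted 48 hours before the viability readout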
# [4] = SU-DIPG-VI glioma cell viability, MIPE4.0 library, CellTiter-Glo luminescence, qHTS (AID 1347066); conditions: CellTiter-Glo ATP luminescence;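 note: cells exposed to compound for 48 hours before readout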
# [5] = SU-DIPG-XXV glioma cell viability, MIPE5.0 library, qHTS (AID 1347068; cut-off not given, nearly all actives have IC50 up to about 30 µM;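 for IC50: cells exposed to compound for 48 hours before viability readout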)
# [6] = JHH-DIPG-1 glioma cell viability, MIPE5.0 library, CellTiter-Glo luminescence, qHTS (AID 1347067; cut-off not given, nearly all actives have AC50 up to about 26 µM;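 note: cells exposed to compound for 48 hours before readout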); conditions: JHH-DIPG-1 glioma viability, CellTiter-Glo ATP luminescence
# [7] = growth inhibition of DIPG glioma cells, dose response, cell-based, SU-DIPG-XIII, MIPE5.0, CellTiter-Glo, qHTS (AID 1347064; cut-off not given, nearly all actives have AC50 up to about 23 µM;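 note: cells exposed to compound for 48 hours before the viability read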); conditions: SU-DIPG-XIII viability, CellTiter-Glo ATP luminescence
# [8] = viability loss in pontine glioma line – cell-based, SU-DIPG-XXV, MIPE5.0, CellTiter-Glo, qHTS, dose response (AID 1347065; cut-off not given, nearly all actives have AC50 up to about 26 µM;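 note: cells exposed to compound for 48 hours before ATP readout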); conditions: CellTiter-Glo ATP luminescence
# [9] = LFS_MB_P medulloblastoma growth inhibition, cell-based, chromothripsis tumors, cisplatin or BGB combos (AID 1671449; in the data active = inhibition above about 80%;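 note: cells exposed for 96 hours; 0% = vehicle DMSO and 100% = killing by high DMSO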); conditions: LFS_MB_P medulloblastoma cells
# [10] = HDN33 neuroblastoma growth inhibition, cell-based, chromothripsis tumors, cisplatin or BGB combos (AID 1671450; in the data active = inhibition above about 80%;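 note: cells exposed to compound for four days; 0% = vehicle DMSO and 100% = cell killing by high DMSO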); conditions: HDN33 neuroblastoma cells, stronger effect = higher value
# [11] = ICB984 medulloblastoma cell growth inhibition, synergistic combos for chromothripsis tumors, cisplatin or BGB combos (AID 1671451; call rule not given here;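 note: cells exposed for 96 hours before readout; 0% = vehicle DMSO and 100% = killing by high DMSO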); conditions: ICB984 medulloblastoma cells, drug combinations, stronger effect = higher value
# [12] = HTB85 osteosarcoma cell growth inhibition, synergistic combos for chromothripsis tumors, BGB or cisplatin IC20 combos (AID 1671453; in the data active = inhibition above about 80%;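 note: cells exposed for 96 hours before readout; 0% = vehicle DMSO and 100% = high DMSO killing control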); conditions: HTB85 osteosarcoma cells, drug combinations, stronger effect = higher value
# [13] = MDA-MB-436 breast carcinoma cell growth inhibition, synergistic combos for chromothripsis tumors, BGB or cisplatin combos (AID 1671458; call rule not given here;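 note: cells exposed for 96 hours; 0% = vehicle DMSO and 100% = killing by high DMSO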); conditions: MDA-MB-436 breast carcinoma growth inhibition, drug combinations, stronger effect = higher value
# [14] = growth inhibition of BT084 medulloblastoma cells, cell-based, ICGC_MB145, cisplatin and BGB IC40 combos (AID 1671461; in the data active = inhibition above about 80%;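 note: cells exposed to drugs for 96 hours; 0% = vehicle DMSO and 100% = high DMSO full killing control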); conditions: drug combinations, stronger effect = higher value
# [15] = growth inhibition of RCMB18 medulloblastoma cells, cell-based, cisplatin and BGB IC40 combos (AID 1671462; in the data active = inhibition above about 80%;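 note: cells exposed to compound for four days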); conditions: stronger effect = higher value
# [16] = growth inhibition of CRL1545 osteosarcoma cells, cell-based, cisplatin and BGB IC20 combos (AID 1671464; in the data active = inhibition above about 80%;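 note: cells exposed to compound for 96 hours before readout; 0% = vehicle DMSO and 100% = high DMSO killing control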); conditions: stronger effect = higher value
# [17] = sensitizers of A549 cells to miR-34 induction, primary screen, imaging, A549 dox-inducible miR-34, nuclei and caspase counts (AID 1347080;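 active = compounds whose cell count with miR-34 switched on is under 0.7 times the count with it off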); conditions: A549 miR-34 inducible, Hoechst nuclei count, 48 h
# [18] = survival rescue of mitochondrial mutant cells in low glucose, primary screen, MELAS cybrids, Rieske KO mouse fibroblasts, CellTiter-Glo (AID 1508586;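 active = mean z-score across replicates of 1.96 or higher in either the MELAS or the Rieske mutant cell line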;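 note: z relative to plate mean and SD of compound and empty wells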)
# [19] = modifiers of HSF1 nuclear foci, imaging, Selleck Cancer Library (AID 1347162; in the data active = plate-normalised HSF1 focus index below about 0.46); conditions: human cells, at 10 µM; SSMD: measured here: HSF1 foci SSMD mean; cell count: measured here: cell number; plate-normalised HSF1 focus index: stronger effect = lower value
# [20] = measured here: with BGB IC20 combination, at 0.5 µM
# [21] = measured here: with cisplatin IC20 combination, at 0.5 µM
# [22] = stronger effect = lower value, cell number ratio, induced over uninduced
# [23] = measured here: relative caspase fold change +Dox/-Dox
# [24] = measured here: total cells with miR-34 induction, stronger effect = lower value
# [25] = measured here: total cells without miR-34 induction
# [26] = MELAS cybrid survival, CellTiter-Glo 48 h, stronger effect = higher value
# [27] = Rieske KO mouse fibroblast survival, CellTiter-Glo 72 h
compound,measurement,setting,value
CN[C@H]1[C@H](O[C@@H]2[C@H](O[C@@H]3[C@@H](O)[C@@H](O)[C@@H](N=C(N)N)[C@@H](O)[C@H]3N=C(N)N)O[C@H](C)[C@@]2(O)C=O)O[C@@H](CO)[C@@H](O)[C@H]1O,outcome,[1],inactive
same,outcome,[2],inactive
same,outcome,[3],inactive
same,outcome,[4],inactive
CCn1c(C(=O)N(C2CC2)C2CC2)cc2c3c(ncn3C)c(Nc3cc(C)n(C)n3)nc21,outcome,[1],inactive
same,outcome,[2],inactive
same,outcome,[3],inactive
same,outcome,[4],inactive
same,outcome,[5],inactive
CC(C(C)N1CC(=O)NC(=O)C1)N1CC(=O)NC(=O)C1 (stereo not given),outcome,[1],inactive
same,outcome,[2],inactive
same,outcome,[3],inactive
same,outcome,[4],inactive
same,outcome,[6],inactive
same,outcome,[5],inactive
O=C(Nc1ncc(SCCN2CCCC2)s1)[C@]1(c2ccc(S(=O)(=O)C3CC3)cc2)C[C@H]1C1CCCCC1,outcome,[1],inactive
same,AC50,[2],14.8 µM (active)
same,AC50,[7],16.6 µM (active)
same,AC50,[8],9.34 µM (active)
same,AC50,[4],20.9 µM (active)
same,AC50,[6],11.8 µM (active)
same,IC50,[5],20.9 µM (active)
O=C(O)[C@H]1O[C@H](Oc2cc3oc(-c4ccccc4)cc(=O)c3c(O)c2O)[C@H](O)[C@@H](O)[C@@H]1O,outcome,[1],inactive
same,outcome,[2],inactive
same,outcome,[3],inactive
same,outcome,[4],inactive
O=C(O)CO.[NH2-].[NH2-].[Pt+2],outcome,[1],inactive
same,outcome,[2],inactive
same,outcome,[3],inactive
same,outcome,[4],inactive
same,inhibition,"[9]; at 0.5 µM, stronger effect = higher value",-35.8% (inactive)
same,inhibition,"[9]; measured here: combination with BGB IC20, at 0.005 µM",-22.6%
same,inhibition,"[9]; measured here: combination with BGB IC40, at 0.005 µM",-55.5%
same,inhibition,"[9]; measured here: combination with BGB IC40, at 0.05 µM",-20.9%
same,inhibition,"[9]; measured here: combination with cisplatin, at 0.5 µM, stronger effect = higher value",-40.8%
same,inhibition,"[9]; measured here: combination with cisplatin, at 5 µM, stronger effect = higher value",-22.9%
same,inhibition,"[10]; BGB combo, at 5 µM",-38.9%
same,inhibition,[10]; at 0.5 µM,11.9% (inactive)
same,inhibition,"[10]; cisplatin combo, at 5 µM",6.72%
same,inhibition,[10]; [20],3.13%
same,inhibition,[10]; [21],36.3%
same,inhibition,"[10]; single agent, at 5 µM",-22.5%
same,inhibition,"[11]; BGB IC20 combo, at 0.005 µM",-33.3%
same,inhibition,"[11]; BGB IC40 combo, at 0.005 µM",-24.4%
same,inhibition,"[11]; BGB IC40 combo, at 0.05 µM",-27.5%
same,inhibition,[11]; at 0.5 µM,-23.1% (inactive)
same,inhibition,"[11]; cisplatin combo, at 0.05 µM",-34.1%
same,inhibition,"[11]; cisplatin combo, at 0.5 µM",-33.3%
same,inhibition,"[11]; cisplatin combo, at 5 µM",-25.6%
same,inhibition,"[11]; measured here: 5 uM single agent, at 5 µM",-2.84%
same,inhibition,[12]; at 0.5 µM,1.55% (inactive)
same,inhibition,"[12]; measured here: with BGB IC20, at 0.5 µM",26.1%
same,inhibition,"[12]; measured here: with BGB IC20, at 5 µM",-2.11%
same,inhibition,"[12]; measured here: with cisplatin IC20, at 0.5 µM",-15.5%
same,inhibition,"[12]; measured here: with cisplatin IC20, at 5 µM",-7.66%
same,inhibition,"[12]; single agent, at 5 µM",-0.083%
same,inhibition,[13]; at 0.5 µM,-15.3% (inactive)
same,inhibition,"[13]; measured here: BGB combination, at 0.5 µM",-9.4%
same,inhibition,"[13]; measured here: BGB combination, at 5 µM",1.16%
same,inhibition,"[13]; measured here: cisplatin combination, at 0.5 µM",-35.5%
same,inhibition,"[13]; measured here: cisplatin combination, at 5 µM",-23.8%
same,inhibition,[14]; at 0.5 µM,-4.94% (inactive)
same,inhibition,"[14]; cisplatin combination, at 0.5 µM",2.17%
same,inhibition,"[14]; cisplatin combination, at 5 µM",-267%
same,inhibition,"[14]; measured here: BGB IC40 combination 0.05 uM, at 0.05 µM",-15.1%
same,inhibition,"[14]; single agent, at 5 µM",-4.36%
same,inhibition,[15]; at 0.5 µM,-16.2% (inactive)
same,inhibition,"[15]; cisplatin combo, at 5 µM",4.38%
same,inhibition,"[15]; measured here: BGB IC40 combination, at 0.05 µM",-28.2%
same,inhibition,"[15]; measured here: combination with cisplatin, at 0.5 µM",6.48%
same,inhibition,"[15]; single agent, at 5 µM",-8.12%
same,inhibition,[16]; at 0.5 µM,-2.61% (inactive)
same,inhibition,[16]; [20],-12.1%
same,inhibition,[16]; [21],0.578%
same,inhibition,"[16]; single agent, at 0.05 µM",-10.5%
same,inhibition,"[16]; single agent, at 5 µM",-18%
C[C@]12C=CC(=O)N[C@@H]1CC[C@@H]1[C@@H]2CC[C@]2(C)[C@@H](C(=O)Nc3cc(C(F)(F)F)ccc3C(F)(F)F)CC[C@@H]12,outcome,[1],inactive
same,outcome,[2],inactive
same,outcome,[3],inactive
CCCCCCCCCCCCCCCC(=O)OC[C@@H](NC(=O)C(Cl)Cl)[C@H](O)c1ccc([N+](=O)[O-])cc1,outcome,[1],inactive
same,outcome,[2],inactive
same,outcome,[3],inactive
same,outcome,[4],inactive
CNC(=O)CN1CCC(Oc2cc3c(Nc4cccc(Cl)c4F)ncnc3cc2OC)CC1,outcome,[1],inactive
same,outcome,[2],inactive
same,outcome,[3],inactive
same,outcome,[4],inactive
same,outcome,[6],inactive
same,outcome,[5],inactive
same,fold change,[17]; [22],0.965 (inactive)
same,fold change,[17]; [23],1.05
same,cell count,[17]; [24],5230
same,cell count,[17]; [25],5420
same,z-score,[18]; [26],-0.464 (inactive)
same,z-score,[18]; [27],-0.429
Nc1nc2[nH]cc(CCc3ccc(C(=O)N[C@@H](CCC(=O)O)C(=O)O)cc3)c2c(=O)[nH]1,outcome,[1],inactive
same,outcome,[2],inactive
same,outcome,[3],inactive
same,outcome,[4],inactive
same,outcome,[6],inactive
same,outcome,[5],inactive
same,fold change,[17]; [22],1.36 (inactive)
same,fold change,[17]; [23],0.473
same,cell count,[17]; [24],3100
same,cell count,[17]; [25],2280
same,SSMD,[19],-2.05
same,cell count,[19],7280
same,plate-normalised HSF1 focus index,[19],0.87 (inactive)
same,z-score,[18]; [26],-0.725 (inactive)
same,z-score,[18]; [27],-0.391
N=C1S/C(=C\c2ccc(-c3ccc4c(c3)C(=O)NC4=O)o2)C(=O)N1c1ccc(Br)cc1,outcome,[1],inactive
same,outcome,[2],inactive
same,outcome,[3],inactive
same,outcome,[4],inactive
same,outcome,[5],inactive
C[C@H](NCc1ccc(OCc2cccc(F)c2)cc1)C(N)=O,AC50,[1],18.7 µM (active)
same,AC50,[2],4.69 µM (active)
same,AC50,[3],9.35 µM (active)
same,AC50,[4],14.8 µM (active)
CCCCCCCCCCCCc1ccc(S(=O)(=O)Nc2nncs2)cc1,outcome,[1],inactive
same,outcome,[2],inactive
same,outcome,[3],inactive
same,outcome,[4],inactive
same,outcome,[5],inactive
same,fold change,[17]; [22],0.927 (inactive)
same,fold change,[17]; [23],1.16
same,cell count,[17]; [24],8010
same,cell count,[17]; [25],8650
same,z-score,[18]; [26],0.533 (inactive)
same,z-score,[18]; [27],0.0837
O=C(Nc1cc2cc[nH]c2cn1)c1ccccc1,AC50,[1],14.8 µM (active)
same,AC50,[2],5.9 µM (active)
same,AC50,[3],3.32 µM (active)
same,AC50,[4],14.8 µM (active)
same,fold change,[17]; [22],0.982 (inactive)
same,fold change,[17]; [23],0.194
same,cell count,[17]; [24],8430
same,cell count,[17]; [25],8590
same,z-score,[18]; [26],-0.697 (inactive)
same,z-score,[18]; [27],-2.76
